Results published in the supplement of paper PMC10849652.
About 8,800 targets were measured; listed, in parts, are those with a hit and a random draw of the rest. About 0.5% of all pairs of compound and target were hits. Unmarked numbers belong to inactive results.

How the values were obtained:
Assay in all cases: log2 fold change, soluble protein after heating vs DMSO (PISA); higher = thermal stabilisation; K562 lysate, 10 uM; active = over 0.2 and 3.5 SD of the protein, either way, in both replicates (recomputed)
nilotinib = compound: Cc1cn(-c2cc(NC(=O)c3ccc(C)c(Nc4nccc(-c5cccnc5)n4)c3)cc(C(F)(F)F)c2)cn1 [nilotinib]
How it was run: (§1)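 K562 pellets were dounce-homogenised in PBS pH 7.4 with 1 mM MgCl2, and the crude extract at 1 mg/mL protein was treated with 10 μM compound for 30 min. Aliquots were heated for 3 min across 48°C-58°C, pooled, and brought to 0.5% NP-40 at 4°C; soluble protein was the supernatant after 21,000xg for 90 min. Soluble protein was quantified by TMTpro 16plex LC-MS/MS with channel sums equalised, and reported as log2 fold change in thermal stability against DMSO controls, with values from duplicates.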

[1] = compound: Cc1nc(Nc2n[nH]c3c2CN(C(=O)N[C@H](CN(C)C)c2ccccc2)C3(C)C)c2sccc2n1
How it was run: as §1

dasatinib = compound: Cc1nc(Nc2ncc(C(=O)Nc3c(C)cccc3Cl)s2)cc(N2CCN(CCO)CC2)n1 [dasatinib]
How it was run: as §1

[2] = compound: Cc1ncc(-c2ccnc(Nc3ccc(S(C)(=O)=O)cc3)n2)n1C(C)C
How it was run: as §1

[3] = compound: Cn1cc(-c2ccc3c(c2)CCN3C(=O)Cc2cccc(C(F)(F)F)c2)c2c(N)ncnc21
How it was run: as §1

quisinostat = compound: Cn1cc(CNCC2CCN(c3ncc(C(=O)NO)cn3)CC2)c2ccccc21 [quisinostat]
How it was run: as §1

tipifarnib = compound: Cn1cncc1[C@@](N)(c1ccc(Cl)cc1)c1ccc2c(c1)c(-c1cccc(Cl)c1)cc(=O)n2C [tipifarnib]
How it was run: as §1

[4] = compound: NC(=O)Nc1cc(-c2cccc(F)c2)sc1C(=O)N[C@H]1CCCNC1
How it was run: as §1

[5] = compound: NC(=O)c1cnc(N[C@@H]2CCCC[C@@H]2N)nc1Nc1cccc(-n2nccn2)c1
How it was run: as §1

[6] = compound: NC1(c2ccc(-c3nc4ccn5c(=O)[nH]nc5c4cc3-c3ccccc3)cc2)CCC1
How it was run: as §1

[7] = compound: NCC(=O)Nc1ccc(-n2nc(C(F)(F)F)cc2-c2ccc3c(ccc4ccccc43)c2)cc1
How it was run: as §1

vorinostat = compound: O=C(CCCCCCC(=O)Nc1ccccc1)NO [vorinostat]
How it was run: as §1

silmitasertib = compound: O=C(O)c1ccc2c(c1)nc(Nc1cccc(Cl)c1)c1ccncc12 [silmitasertib]
How it was run: as §1

[8] = compound: O=C1NC(=O)C(c2cnc3ccccn23)=C1c1cn2c3c(cc(F)cc13)CN(C(=O)N1CCCCC1)CC2
How it was run: as §1

entospletinib = compound: c1cn2cc(-c3ccc4cn[nH]c4c3)nc(Nc3ccc(N4CCOCC4)cc3)c2n1 [entospletinib]
How it was run: as §1

Sequence of UniProt Q8WV92 (Q8WV92 whole entry, looked up): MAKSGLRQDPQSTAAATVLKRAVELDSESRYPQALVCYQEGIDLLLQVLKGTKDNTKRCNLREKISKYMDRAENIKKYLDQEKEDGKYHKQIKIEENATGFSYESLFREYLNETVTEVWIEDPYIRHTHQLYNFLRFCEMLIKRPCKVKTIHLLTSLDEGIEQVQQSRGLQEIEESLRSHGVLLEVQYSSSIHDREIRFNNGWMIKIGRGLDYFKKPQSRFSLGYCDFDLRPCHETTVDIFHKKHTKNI
Sequence of UniProt Q9NZL9 (Q9NZL9 whole entry, looked up): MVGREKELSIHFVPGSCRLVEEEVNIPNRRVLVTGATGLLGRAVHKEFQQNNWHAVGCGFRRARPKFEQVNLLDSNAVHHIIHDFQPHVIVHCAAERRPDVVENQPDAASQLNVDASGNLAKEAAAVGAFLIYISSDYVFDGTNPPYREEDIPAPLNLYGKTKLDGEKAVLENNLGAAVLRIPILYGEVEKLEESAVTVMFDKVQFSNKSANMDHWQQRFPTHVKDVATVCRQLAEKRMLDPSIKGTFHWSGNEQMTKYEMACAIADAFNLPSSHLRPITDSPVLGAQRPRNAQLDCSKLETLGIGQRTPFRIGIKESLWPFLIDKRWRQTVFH
Sequence of UniProt Q5T3J3 (Q5T3J3 whole entry, looked up): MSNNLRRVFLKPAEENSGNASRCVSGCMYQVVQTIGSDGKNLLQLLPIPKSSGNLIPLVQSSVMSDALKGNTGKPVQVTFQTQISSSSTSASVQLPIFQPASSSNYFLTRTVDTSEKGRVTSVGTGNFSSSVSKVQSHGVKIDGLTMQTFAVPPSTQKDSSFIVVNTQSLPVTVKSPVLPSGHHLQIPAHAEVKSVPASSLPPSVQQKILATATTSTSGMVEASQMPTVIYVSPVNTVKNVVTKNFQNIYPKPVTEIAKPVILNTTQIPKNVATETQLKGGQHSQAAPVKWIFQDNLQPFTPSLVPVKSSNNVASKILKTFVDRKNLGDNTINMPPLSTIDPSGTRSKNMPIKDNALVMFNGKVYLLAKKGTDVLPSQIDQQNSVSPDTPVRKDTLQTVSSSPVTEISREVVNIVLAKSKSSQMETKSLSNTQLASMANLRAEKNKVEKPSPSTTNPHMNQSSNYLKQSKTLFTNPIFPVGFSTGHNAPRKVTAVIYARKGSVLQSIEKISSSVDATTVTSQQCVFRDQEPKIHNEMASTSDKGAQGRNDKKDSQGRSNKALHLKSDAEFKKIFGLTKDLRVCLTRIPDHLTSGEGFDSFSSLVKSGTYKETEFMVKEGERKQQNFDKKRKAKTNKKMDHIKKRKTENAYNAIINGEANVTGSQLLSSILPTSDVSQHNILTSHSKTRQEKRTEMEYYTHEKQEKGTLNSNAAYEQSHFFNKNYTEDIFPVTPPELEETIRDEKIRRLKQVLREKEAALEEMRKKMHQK
Sequence of UniProt Q7Z3U7 (Q7Z3U7 whole entry, looked up): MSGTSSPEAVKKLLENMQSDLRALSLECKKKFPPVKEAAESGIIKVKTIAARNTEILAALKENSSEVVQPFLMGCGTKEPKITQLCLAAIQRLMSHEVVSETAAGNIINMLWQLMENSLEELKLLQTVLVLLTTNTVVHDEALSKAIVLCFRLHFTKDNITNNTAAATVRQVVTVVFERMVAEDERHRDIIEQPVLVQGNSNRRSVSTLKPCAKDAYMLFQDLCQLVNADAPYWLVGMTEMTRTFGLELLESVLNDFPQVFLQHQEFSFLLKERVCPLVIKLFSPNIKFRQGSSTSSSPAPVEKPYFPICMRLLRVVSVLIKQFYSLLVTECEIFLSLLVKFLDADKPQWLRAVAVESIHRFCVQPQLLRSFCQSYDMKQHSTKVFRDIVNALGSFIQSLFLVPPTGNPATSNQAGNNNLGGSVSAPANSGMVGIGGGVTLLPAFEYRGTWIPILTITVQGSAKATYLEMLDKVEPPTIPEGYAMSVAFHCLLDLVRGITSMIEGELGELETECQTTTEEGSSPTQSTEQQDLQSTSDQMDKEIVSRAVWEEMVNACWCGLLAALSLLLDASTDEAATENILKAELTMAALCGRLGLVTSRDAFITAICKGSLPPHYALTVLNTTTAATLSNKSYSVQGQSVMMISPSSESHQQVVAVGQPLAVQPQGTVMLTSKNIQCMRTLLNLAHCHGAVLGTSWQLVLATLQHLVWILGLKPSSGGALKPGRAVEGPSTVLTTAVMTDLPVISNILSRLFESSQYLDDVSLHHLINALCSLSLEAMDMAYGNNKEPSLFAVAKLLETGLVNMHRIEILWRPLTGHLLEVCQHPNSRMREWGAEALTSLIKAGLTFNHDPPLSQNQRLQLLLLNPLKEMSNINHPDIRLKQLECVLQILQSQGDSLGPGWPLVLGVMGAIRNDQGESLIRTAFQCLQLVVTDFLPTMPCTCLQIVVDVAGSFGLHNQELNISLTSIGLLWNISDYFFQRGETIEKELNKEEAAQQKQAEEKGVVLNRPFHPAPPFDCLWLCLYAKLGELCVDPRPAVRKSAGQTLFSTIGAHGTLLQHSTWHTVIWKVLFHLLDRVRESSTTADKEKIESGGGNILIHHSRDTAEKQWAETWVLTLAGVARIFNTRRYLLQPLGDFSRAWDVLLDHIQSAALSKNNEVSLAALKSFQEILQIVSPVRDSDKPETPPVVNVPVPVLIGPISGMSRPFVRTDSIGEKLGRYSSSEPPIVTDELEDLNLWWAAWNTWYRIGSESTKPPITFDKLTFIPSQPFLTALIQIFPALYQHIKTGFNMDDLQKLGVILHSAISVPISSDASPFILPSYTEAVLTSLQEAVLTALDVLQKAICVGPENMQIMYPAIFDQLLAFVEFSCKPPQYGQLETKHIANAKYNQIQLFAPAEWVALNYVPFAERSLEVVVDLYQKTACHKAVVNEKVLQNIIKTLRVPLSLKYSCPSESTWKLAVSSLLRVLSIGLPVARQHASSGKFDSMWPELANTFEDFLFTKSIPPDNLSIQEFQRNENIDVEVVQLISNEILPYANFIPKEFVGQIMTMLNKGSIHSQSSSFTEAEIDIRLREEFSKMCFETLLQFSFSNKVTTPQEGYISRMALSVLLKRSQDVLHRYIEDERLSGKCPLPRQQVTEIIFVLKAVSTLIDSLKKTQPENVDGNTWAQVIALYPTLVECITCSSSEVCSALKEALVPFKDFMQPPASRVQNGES
Sequence of UniProt O60244 (O60244 whole entry, looked up): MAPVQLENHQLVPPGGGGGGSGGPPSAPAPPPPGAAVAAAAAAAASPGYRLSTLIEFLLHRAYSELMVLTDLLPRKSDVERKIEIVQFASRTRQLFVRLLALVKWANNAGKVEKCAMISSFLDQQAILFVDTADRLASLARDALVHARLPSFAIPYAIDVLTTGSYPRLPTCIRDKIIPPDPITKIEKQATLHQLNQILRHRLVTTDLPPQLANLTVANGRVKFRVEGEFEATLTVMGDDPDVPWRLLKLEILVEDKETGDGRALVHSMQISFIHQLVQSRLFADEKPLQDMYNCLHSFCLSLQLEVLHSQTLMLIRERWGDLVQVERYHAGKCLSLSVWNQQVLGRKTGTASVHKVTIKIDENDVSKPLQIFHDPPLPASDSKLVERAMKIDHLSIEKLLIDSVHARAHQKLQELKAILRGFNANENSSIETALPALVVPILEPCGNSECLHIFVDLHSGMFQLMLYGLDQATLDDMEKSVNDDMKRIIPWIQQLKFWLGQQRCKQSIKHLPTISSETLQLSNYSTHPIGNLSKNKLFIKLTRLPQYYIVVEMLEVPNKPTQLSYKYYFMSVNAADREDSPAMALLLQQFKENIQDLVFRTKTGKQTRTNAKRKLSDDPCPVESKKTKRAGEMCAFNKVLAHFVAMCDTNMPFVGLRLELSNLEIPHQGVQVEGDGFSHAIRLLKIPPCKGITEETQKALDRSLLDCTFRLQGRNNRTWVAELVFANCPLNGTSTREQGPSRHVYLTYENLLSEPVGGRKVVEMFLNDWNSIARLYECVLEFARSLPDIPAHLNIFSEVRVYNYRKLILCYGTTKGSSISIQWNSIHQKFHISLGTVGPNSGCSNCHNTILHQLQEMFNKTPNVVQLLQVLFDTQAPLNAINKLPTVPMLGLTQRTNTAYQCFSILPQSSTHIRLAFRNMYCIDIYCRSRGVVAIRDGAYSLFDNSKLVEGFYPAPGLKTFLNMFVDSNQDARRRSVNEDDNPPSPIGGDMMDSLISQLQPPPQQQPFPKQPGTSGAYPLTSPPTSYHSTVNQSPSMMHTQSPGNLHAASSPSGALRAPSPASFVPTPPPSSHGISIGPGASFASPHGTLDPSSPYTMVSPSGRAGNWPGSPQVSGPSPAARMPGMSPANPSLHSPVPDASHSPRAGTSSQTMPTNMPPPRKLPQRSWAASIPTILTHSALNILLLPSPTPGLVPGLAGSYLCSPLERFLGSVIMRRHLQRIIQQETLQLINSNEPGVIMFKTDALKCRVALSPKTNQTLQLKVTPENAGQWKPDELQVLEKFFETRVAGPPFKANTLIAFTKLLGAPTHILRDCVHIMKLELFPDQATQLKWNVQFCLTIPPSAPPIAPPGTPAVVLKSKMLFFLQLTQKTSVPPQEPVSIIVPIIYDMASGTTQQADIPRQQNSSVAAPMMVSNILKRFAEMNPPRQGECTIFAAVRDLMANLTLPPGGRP
Sequence of UniProt Q8NF37 (Q8NF37 whole entry, looked up): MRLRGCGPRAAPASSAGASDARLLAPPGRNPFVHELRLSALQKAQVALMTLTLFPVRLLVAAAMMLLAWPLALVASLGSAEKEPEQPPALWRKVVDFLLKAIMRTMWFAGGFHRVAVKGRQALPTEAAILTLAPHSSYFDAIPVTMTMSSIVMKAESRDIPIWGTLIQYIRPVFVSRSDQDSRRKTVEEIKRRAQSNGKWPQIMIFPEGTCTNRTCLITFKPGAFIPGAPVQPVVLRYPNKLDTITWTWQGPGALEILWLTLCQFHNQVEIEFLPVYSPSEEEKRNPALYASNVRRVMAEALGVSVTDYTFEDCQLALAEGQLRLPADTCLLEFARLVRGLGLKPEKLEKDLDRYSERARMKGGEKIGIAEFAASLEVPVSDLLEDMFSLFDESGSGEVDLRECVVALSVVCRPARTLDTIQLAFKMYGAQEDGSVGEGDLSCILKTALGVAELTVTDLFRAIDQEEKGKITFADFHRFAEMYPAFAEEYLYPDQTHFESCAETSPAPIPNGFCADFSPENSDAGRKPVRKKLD

| Target | log2 fold change (nilotinib) | log2 fold change [1] | log2 fold change (dasatinib) | log2 fold change [2] | log2 fold change [3] | log2 fold change (quisinostat) | log2 fold change (tipifarnib) | log2 fold change [4] | log2 fold change [5] | log2 fold change [6] | log2 fold change [7] | log2 fold change (vorinostat) | log2 fold change (silmitasertib) | log2 fold change [8] | log2 fold change (entospletinib) |
| --- | --- | --- | --- | --- | --- | --- | --- | --- | --- | --- | --- | --- | --- | --- | --- |
| KRR1 (UniProt Q13601) | -0.057 | 0.058 | -0.014 | 0.006 | 0.012 | -0.336 (active) | -0.039 | 0.018 | 0.022 | -0.08 | 0.013 | 0.02 | 0.013 | 0.101 | 0.011 |
| KNL1 (UniProt Q8NG31) | 0.011 | -0.004 | -0.014 | 0.02 | 0.012 | -0.048 | -0.06 | 0.023 | 0.024 | -0.001 | 0.022 | -0.254 (active) | -0.003 | -0.009 | -0.011 |
| MORC3 (UniProt Q14149) | 0.001 | 0.012 | 0.006 | -0.015 | 0.046 | -0.018 | -0.01 | 0.037 | -0.017 | -0.004 | 0.008 | -0.303 (active) | -0.01 | 0.005 | 0.009 |
| MAPK14 isoform 2 (UniProt Q16539) | 0.523 | 0.041 | 0.879 (active) | 0.037 | 0.033 | -0.031 | -0.039 | -0.035 | 0.076 | -0.018 | -0.06 | -0.328 | 0.291 | -0.092 | -0.015 |
| MBLAC2 (UniProt Q68D91) | 0.028 | -0.076 | -0.003 | -0.126 | 0.059 | 0.026 | 0.08 | 0 | -0.005 | 0.005 | -0.1 | 0.084 | -0.015 | -0.074 | -0.011 |
| MITD1 (UniProt Q8WV92) | -0.022 | 0.089 | 0.011 | -0.09 | 0.027 | 0.027 | 0.022 | 0.03 | 0.07 | -0.047 | 0.01 | 0.255 (active) | -0.051 | -0.079 | -0.024 |
| KIF2C (UniProt Q99661) | 0.013 | 0.009 | -0.021 | 0.002 | 0.028 | -0.068 | 0.003 | 0.035 | -0.01 | -0.005 | 0.003 | -0.464 (active) | 0.028 | 0.012 | 0.024 |
| MON2 isoform 5 (UniProt Q7Z3U7) | -0.006 | -0.021 | -0.072 | 0.018 | 0.039 | -0.074 | -0.004 | 0.021 | 0.005 | -0.003 | 0.021 | -0.525 (active) | 0.021 | 0 | 0.005 |
| LRIF1 (UniProt Q5T3J3) | -0.147 | 0.086 | 0.047 | 0.022 | -0.011 | 0 | 0.057 | -0.008 | -0.163 | -0.056 | 0.079 | 0.082 | -0.11 | -0.024 | 0.001 |
| MED14 (UniProt O60244) | 0.027 | -0.013 | -0.012 | -0.015 | 0.011 | -0.021 | -0.013 | 0.011 | 0.015 | 0.047 | -0.01 | -0.21 (active) | -0.035 | 0.002 | -0.084 |
| MLST8 (UniProt Q9BVC4) | -0.011 | -0.006 | 0.046 | 0.079 | -0.041 | -0.058 | 0.076 | 0.043 | -0.065 | -0.067 | 0.006 | -0.357 (active) | 0.104 | 0.046 | 0.043 |
| LIG4 (UniProt P49917) | 0.02 | -0.072 | 0.018 | -0.008 | -0.026 | -0.085 | 0.038 | 0.066 | -0.045 | -0.005 | -0.041 | -0.368 | 0.107 | -0.039 | 0.062 |
| MACO1 (UniProt Q8N5G2) | -0.003 | 0.017 | -0.092 | 0.066 | 0.004 | 0.042 | 0.042 | 0.033 | -0.02 | 0.054 | 0.081 | 0.028 | -0.003 | -0.003 | 0.005 |
| KLC1 isoform 6 (UniProt Q07866) | 0.009 | -0.017 | -0.021 | -0.009 | 0.009 | -0.014 | -0.005 | -0.014 | 0.002 | 0.017 | 0.024 | -0.231 (active) | -0.004 | -0.034 | 0.013 |
| LPCAT1 (UniProt Q8NF37) | -0.039 | 0.015 | -0.084 | 0.014 | -0.045 | 0.016 | 0.046 | 0.008 | 0.053 | 0.033 | -0.011 | 0.027 | -0.076 | -0.026 | -0.057 |
| MAD2L1BP isoform 3 (UniProt Q15013) | -0.028 | 0.108 | 0.016 | -0.007 | -0.026 | -0.066 | 0.018 | -0.019 | 0.048 | -0.056 | -0.026 | -0.299 (active) | -0.019 | 0.008 | 0 |
| KIFC1 (UniProt Q9BW19) | -0.008 | 0.003 | -0.031 | -0.002 | 0.034 | -0.055 | 0.006 | 0.001 | -0.024 | -0.025 | 0.02 | -0.898 (active) | 0.03 | -0.04 | -0.002 |
| LTN1 isoform 3 (UniProt O94822) | 0.006 | -0.007 | -0.086 | -0.009 | 0.014 | -0.023 | -0.002 | 0.044 | -0.016 | -0.027 | 0.057 | -0.58 (active) | 0.04 | 0.028 | 0.034 |
| MAT2B (UniProt Q9NZL9) | 0.002 | -0.014 | -0.023 | -0.024 | -0.007 | 0.021 | 0.02 | -0.005 | 0.04 | 0.009 | 0.019 | 0.103 | 0.005 | 0.021 | 0.024 |
